Laboratory results from PubChem BioAssay AID1508600 (Functional Genomics Laboratory (NCATS/FGL), 2020).
Out of some 53,000 sequences screened, about 3,700 (7%) were called active. This is one part of a sample in which actives are shown more often than they occur. Values without a mark were called inactive.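 The calls were made as follows: active = gene knockdowns whose robust z-score for IL-1 alpha signal is at least 2 or at most -2, so actives lie on both sides; inactive = the rest.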

Experiment: Components of the Cytosolic LPS Sensing Pathway: Gene Identification via Genome-wide siRNA Screen;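 also: robust z of the log signal after scaling to non-targeting control siRNA wells of the plate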
Conditions: RAW264.7 macrophages, IL-1a HTRF, actives lie on both sides, screened at 100 nM (by protocol), cells primed 5 h with Pam3CSK4 first
Procedure, shortened: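 Cells (RAW264.7, 1×10^4 per well) were transfected with siRNA at 100 nM and cultured 48h at 37 degrees C. Pam3CSK4 was added for 5 hours; LipidA transfection followed for 24 hour. IL-1a was then measured by HTRF.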

Sequence | z-score
GCUGUCACUUUGAAUCCCUTT against Nrg1 | -0.988
GCCAUGAAUCCUAUCCGCATT against Ephb3 | -0.967
GGAGGAACUGGAUUCUUACTT against Eps8l3 | -0.348
GGAUGAGAGUCCACAGCAATT against Lpar3 | -1.26
GCAUCUACCAUGGAAAUAUTT against Clcn7 | 0.053
GGAUGAAGGAACUAAAUAUTT against Cog3 | -2.15 (active)
CCCAUUGAACAGGAUGUUATT against Coq9 | -0.292
GGUCAUACAUGUGAAGACATT against Tsr2 | 2.01 (active)
GACUCAUUCUGCAAUGAAGTT against Ifna5 | 0.105
GGGAUAGCUGUCUUUCAUUTT against Extl3 | -1.02
GCCAUUCUUUGAAAAGAGGTT against Ak8 | -1.77
CCAUUCAAUGGUAACUGAATT against Olfr229 | -0.382
CUCCUUGUCUACCUGAAUATT against Vmn1r213 | -1.44
GGCUUGACCUGCGUCUUCATT against 1700001P01Rik | 0.736
GCUCCAAAAGUCAAGACCGTT against Safb2 | -0.482
GGAUAAGAAGCGAUUUGAATT against Rcn2 | -0.294
GGACGUGUUCGGAAACCUATT against Psmc3ip | 0.134
GCGUGUAUACCAGCCUUACTT against Egfl7 | 0.0437
GGAAGCUCUUAAAAGGUUGTT against Hdhd2 | 0.226
GGUGUAUUAAAAUGUCAGUTT against Marveld2 | 1.92
CCACAUAUAUCAACAAGCUTT against Olfr916 | -0.257
GCCUAUGCUCAACUUCUCGTT against Thap4 | -3.31 (active)

Sequence | z-score
GCUGAAUACCCUUUUAGUUTT against Atp2c1 | 0.317
CGGUCUGCUCUACAUUGUCTT against Nek4 | 1.39
CCAUGUCAACGACCAUCAUTT against Glis2 | 0.189
GACACCUACUUCAUUGGCCTT against Olfr1245 | -1.23
GGCAAUCUACUCAUUGUUGTT against Olfr1239 | -0.719
UACUCGUGGUGUUUGCAAGTT against Olfr1154 | 0.873
GGCACUUAAGGAAAUUGGGTT against Bloc1s1 | -2.02 (active)
GGACCAGUUACUUUAACAUTT against Pkdrej | 0.555
GGUGGCCAAGAAUGUGAAUTT against Cxcl17 | 1.38
GGAAAAAUCCAAGAAGCAATT against Zc3h11a | -1.09
CGCAGCCUUUACCUCCGAATT against Plekha8 | -1.12
GCAAUGACAGAACAUACAGTT against Cts7 | 1.67
GGCAAUCAUGUGGACUUCATT against C230071H18Rik | 0.714
CGCGGUGUUCGACAUCUUGTT against Noc4l | 2.12 (active)
GCAUUUCCUUAACACUCCCTT against Msmb | -0.614
GGUUAUCGGUUGUACAUAUTT against Chd3 | 1.03
CGGACUAUUGGAGACCAACTT against Gpsm2 | 2.16 (active)
GCUCCUAGUGUUUUUGUGGTT against Rplp0 | -2.91 (active)
CUACUUCGAGAACAUGGGUTT against Tpgs1 | -0.749
GCGACUCCUAUAAUUUCUATT against Rpa3 | -2.17 (active)
GGAGCUAAGGGAACAAUUATT against Psmc6 | -2.1 (active)
GGAUCACCUAACGUAAUGGTT against Phlda1 | -1.31

Sequence | z-score
CCAAAAUAAGUGUGGUCAATT against Vstm2l | -0.623
CCUUCAUGAGUCCUCUUCATT against Gaa | -2.08 (active)
GGCAGAAUUUGAGCACUUUTT against B4galnt2 | -2 (active)
GGAAUUUGUCAACCGGACCTT against St6galnac6 | 3.31 (active)
GGGCUUUCCUCAAGGUAGUTT against Olfr62 | -1.39
GGCCUUUGCAUGCAAUAGUTT against Zfp119b | 0.0596
GGAGCAGGUAAACAUGUCUTT against Fpr-rs7 | -0.218
GGUUAAGGAGAAAUGUGAUTT against Mob3a | -0.0804
GGCCAAGAUUAGAUUGCUUTT against Senp2 | 2.57 (active)
CCAUUGCAUAUUUAGUAGCTT against Sox11 | -0.765
CCCACUCCGAUAUACUGCUTT against Olfr447 | 2.2 (active)
GGUCAAUCUUUGGAGUAUUTT against Stk39 | -0.129
GGGAUGGCCAUAGAACAGATT against Echdc2 | -0.211
GCUCAUCUUAUCCUCUAAGTT against Cts7 | 0.391
GGAACCACACAUGUGUUAATT against Grik2 | -0.281
CCGACCAUCUGUGGAAAUATT against Samd5 | 0.227
CCAAACAAUGUUGUUUAGGTT against Rilpl1 | -0.965
GGCAUUUGUAAUUCCAGUUTT against Spata33 | 0.456
GGACCAGCUUGAAGCUGAATT against Atl2 | 0.388
GCCACUCAAAGUUCGAAGGTT against Tmem51 | -0.515
CCUCGAAUGCAGACGUACGTT against Sdhb | 1.67
GGGAAGUUUCUUGAAGCACTT against Rfxank | 0.103

Sequence | z-score
GGAAAAGCUUUUGUUCCCATT against Tfb1m | 2.58 (active)
GGACUGAAGGAUGCCUCAATT against Cngb1 | 0.78
GGAGAGAUGCCUUUUAAGUTT against Zfp954 | -0.252
GCAAAAGUUCCAAAAAUCCTT against Cryba1 | 0.0525
GGAUGAGGAGGAAAAGCUGTT against Nop2 | -1.86
GAAUGUCUGAGCAAGGAGGTT against Arpp21 | 0.227
GGCAGUAUUGACUCCUACCTT against 6430548M08Rik | -0.973
GGAGAAAGAUGUUUACCGATT against Hyal2 | -0.533
CCUGAAGUGGAGAUUCAACTT against Kcnj6 | -1.27
GCGAUCAGCAAGCUAAGCCTT against Mettl2 | 0.117
GGAACCUAGAGAAAAAGAATT against Iyd | -1.18
GAUAUGUGUACACUUCUGCTT against Vmn1r218 | -2.08 (active)
GGCUACGAUCCUACAGUGGTT against Rhebl1 | -0.283
GGACAACCAAGGAAGAAACTT against Fam205c | 0.816
GGGCAAUUAUCUUUGUUAUTT against Olfr589 | -0.0712
GGUAAGAAGACAAACACUCTT against Ly6g6d | 0.237
GGAUUAGAGAAAUAGGGCUTT against Apol10a | -2.09 (active)
GUGAGACCAAGUUACAGGATT against Olfr1504 | 1.5
GGAUAUUUAUUGUAUCCCATT against Col8a1 | -0.918
GGAAAAGGCAAUCGUUUCUTT against Mtg2 | 0.278
GGCUCAGGACUUUGUCUACTT against Lhx4 | -1.19
GGGAACAAAAACAUAAAAGTT against Otub2 | -1.17

Sequence | z-score
GGACGACGACUUUUUAAAATT against Pnmal1 | 2.18 (active)
GGACAAGUGCCUCUCACCATT against Glis2 | -3.25 (active)
GCCCAUAAACUGAUGGUGGTT against Tbc1d24 | -0.45
GGAGGUGAACAGAUCUCACTT against Fubp1 | 0.391
GCCGUCAUCAUGGAAGGUUTT against Bace1 | 0.0589
CCAAUUUUCAAGAUCGGUCTT against Pakap | 0.347
GGGUUCACAUGGCAUAGUCTT against Zfp1 | -0.0137
CGGGCUCAGGUAAAACUCUTT against Ddx31 | -0.217
GGUGUCAGAAGCAGUGUAUTT against Treml1 | 0.459
GGCUAUCCAGAGAUACGUGTT against Snrnp25 | -0.571
GCUGGUUAUUCUCUUAUAGTT against Cavin2 | 1.97
GGCACUGUUCGGCAAGAAGTT against Trappc5 | -2.1 (active)
GGGUUGUAUGGCUCAAAUATT against Olfr728 | 0.734
GGAUGCCAGAAGAAUAUUCTT against Pnlip | 2.43 (active)
GCCCUGUGCUUGGCAACAUTT against Ssbp3 | -2.36 (active)
GCCAGACACUUAAUCCCGUTT against Unc13d | 0.147
GGCUCUGAAUUAACUCCAGTT against Srpk3 | -0.654
GGCUCUCAUUGAUGCAUGUTT against Cpeb4 | -0.264
GGACUGACUGGCUUCAUUGTT against Atl2 | -2.52 (active)
GGAAAAAGCCAAGCUCAUCTT against Syt3 | -1.5
